Screening results as filed in PubChem BioAssay.
KB-3-1 tox – KB-3-1 parental cell cytotoxicity; KB-3-1 viability, CellTiter-Glo ATP luminescence, 72 h; Potency, µM (highest dose often 46.1 µM), usual class: cytotoxic; hit rate 1.4% among 400,000; AID 1347075; further: on the % scale 0 is the no-effect control and ±100 the full control effect; nearly all actives have a fitted effect of over 60% in size
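Viability of parental KB-3-1 cells, measured by CellTiter-Glo luminescence, followed a 72 h incubation at 37 °C with pinned compounds in phenol-red-free DMEM containing 10% FBS.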
SW480 rereplic – DNA re-replication induction in SW480 cells. SW480 DNA re-replication, Hoechst DNA content imaging, 48 h. Potency, µM (highest dose often 46.1 µM), inactives show at the highest dose re-replication activation, actives largely listed as activators. hit rate 1.8% among 340,000. AID 624297; further: % of control where 0% means no effect; nearly all actives have a fitted effect of over 55% in size
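Image-based read-out: total Hoechst fluorescence of nuclei (405 nm excitation, 500-530 nm emission), with hits raising the fraction of high-intensity nuclei. SW480 colon cells incubated 48 hr with compounds at 37 C.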
HT1080 IDH1KD tx – toxicity to HT-1080 IDH1 knockdown cells (counter line); AID 686971; HT-1080 IDH1 knockdown viability, ATP luminescence, 48 h; hit rate 2% among 360,000; Potency, µM (titrated, usually from 46.1 µM), inactives show top-dose activity, negative = toxicity, usual class: cytotoxic;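 further: 0% = DMSO wells and -100% = cell-free medium wells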
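Cytotoxicity counter-line: IDH1KD HT-1080, 48 h, CellTiter-Glo. Curves classed by r2, magnitude and activity.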
HT1080-NT tox – kills 2HG-producing HT-1080-NT fibrosarcoma cells. AID 686970. hit rate 1.6% among 360,000. Potency, µM (top dose mostly 46.1 µM), inactives show at the highest dose activity, negative = less viability, hits mostly cytotoxic. HT-1080-NT fibrosarcoma viability, CellTiter-Glo ATP luminescence, 48 h;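 further: NT is the 2HG producing partner of a matched IDH1 knockdown line; 0% = DMSO-treated cells and -100% = media-only wells without cells; nearly all actives have a fitted effect of over 55% in size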
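Luminescent CellTiter-Glo readout after 48 hours of compound exposure at 37 degrees C defined viability of HT-1080-NT cells. Activity was normalized to DMSO wells and cell-free media wells; concentration-response curves were fitted and assigned curve classes.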
MCF10A rereplic – induces DNA re-replication in MCF 10a normal breast cells. Potency, µM (titrated, usually from 46.1 µM), without a hit: top-dose activity, positive = re-replication, most hits filed as activators. AID 624296. MCF 10A DNA re-replication, Hoechst nuclear intensity, 48 h. hit rate 2.9% among 350,000; further: % of control where 0% means no effect; nearly all actives have a fitted effect of over 50% in size
KB-V1 MDR tox – KB-V1 MDR subline cytotoxicity | KB-V1 MDR cells viability, CellTiter-Glo, 72 h | Potency, µM (titrated, usually from 46.1 µM), hits mostly cytotoxic | hit rate 3.4% among 400,000; further: on the % scale 0 is the no-effect control and ±100 the full control effect; nearly all actives have a fitted effect of over 60% in size
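KB-V1 cells (P-gp-expressing MDR subline of KB-3-1) in phenol-red-free DMEM with 10% FBS were exposed to library compounds over a concentration series for 72 h at 37 degrees C. Viability read by CellTiter-Glo luminescence; concentration-effect curves fitted after normalization.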
Active calls of the source: *; i = inactive; ? = inconclusive; / = not tested or not shown; [ ] = dose if it differs, or a comment. Compounds with a hit are over-represented: about 7.9% of the library has one in this group of screens. The call rests on the fitted dose curve; in most records, active means well fitted curve in the direction sought with a large enough effect; inconclusive means small, poorly fitted or top-dose-only effect, or another doubt; inactive means no such curve, though single readings can be large; an effect the other way counts as inactive or inconclusive. Potency means the concentration at half of the fitted maximal effect.

SMILES	KB-3-1 tox	SW480 rereplic	HT1080 IDH1KD tx	HT1080-NT tox	MCF10A rereplic	KB-V1 MDR tox
Cc1ccc(NS(=O)(=O)c2ccc3oc(=O)ccc3c2)cc1Cl	i	0.2%	-0.2%	-4.8%	-2.1%	?
NC(Cc1ccc(F)cc1)c1csc(Nc2ccc(S(N)(=O)=O)cc2)n1 (stereo not given)	i	/	-20.0%	?	/	i
O=C(CCc1ccccc1O)N/N=C/c1ccc(Sc2cccc3cccnc23)o1	i	?	-21.1%	?	-0.2%	?
CCCCN(C)CCC(=O)Nc1ccc(F)c(F)c1	i	-0.2%	0.2%	0.5%	8.7%	i
CCN(CC)S(=O)(=O)c1ccc(N2CCN(C)CC2)c(NC(=O)CSCC(=O)Nc2cccc(C)c2)c1	i	-36.7%	-1.2%	-3.4%	?	i
CCOCCOCN(C#N)c1nc(OC)nc(N(C)C)n1	i	-5.2%	0.4%	1.7%	1.0%	?
Cc1ccc(C(=O)N2CCC3(CC2)NCCc2[nH]cnc23)cc1	i	2.5%	12.3%	13.2%	-4.0%	i
COc1ccc(-c2cc(NC=O)c3ncc(-c4cccc(C(F)(F)F)c4)n3c2)cc1OC	?	/	20.6µM*	?	/	?
CC(Nc1nc(-c2ccc(F)cc2)cs1)c1nc2cc(Cl)c(N3CCCCC3)cc2n1CCOCCO (stereo not given)	?	-3.1%	?	?	-3.1%	i
CNC(=O)CSc1nnc(-c2ccccn2)n1Cc1ccco1	i	0.6%	1.0%	2.4%	5.1%	i
Cc1ccc(NC(=O)N2CC3CCCN3c3ccccc32)cc1C (stereo not given)	i	/	/	/	/	i
O=C(Nc1cccnc1Cl)c1cc2c(s1)-c1ccccc1OC2	i	133.7%	-16.3%	-7.6%	18.4µM*	i
COc1ccccc1N1CCN(C(=O)CN(c2ccccc2OC)S(=O)(=O)c2ccccc2)CC1	i	2.6%	-9.1%	-0.7%	13.7%	23.1µM*
N#Cc1ccccc1S(=O)(=O)N1CCN(C(=O)C2COc3ccccc3O2)CC1 (stereo not given)	i	-3.6%	-5.5%	-3.4%	0.1%	20.6µM*
NS(=O)(=O)c1ccc(CCNC(=O)CCCNC(=O)c2ccc(Cl)cc2)cc1	i	-8.1%	18.1%	29.1%	0.9%	i
COc1ccc(CSC(=N)N)cc1[N+](=O)[O-]	?	?	-6.9%	-5.8%	?	?
COc1ccc(Br)cc1CNC(C)c1ccccc1 (stereo not given)	i	-0.6%	-21.0%	-13.8%	-7.1%	i
CCCCS(=O)(=O)/C=C\C=C/S(=O)(=O)CCCC	7.31µM*	?	?	6.51µM*	?	i
COc1ccc(C(=O)N2CCN(Cc3ccc(OC)c(OC)c3)CC2)cc1	i	-3.9%	22.8%	21.6%	-0.5%	i
Cn1cc(/C=N/n2cnc3scc(-c4ccc(Cl)cc4)c3c2=O)c2ccccc21	?	0.581µM*	0.461µM*	?	0.326µM*	?
O=C(NCc1cccnc1)c1ccc([N+](=O)[O-])o1	i	2.91µM*	?	?	14.6µM*	23.1µM*
COc1ccc(NC(=O)Cn2nc(C)c3ccccc3c2=O)cc1	i	-3.3%	3.7%	3.6%	-9.9%	i
Clc1cc(Cl)c2nc(N3CCOCC3)sc2c1	?	-7.8%	2.2%	7.0%	15.9%	?
CCC1=NN(C(=O)COc2ccccc2)C(O)(c2ccncc2)C1 (stereo not given)	i	6.51µM*	16.6%	14.7%	1.6%	i
CCN(CC)c1ccc(/C=C2\SC(=O)N(C(C)C)C2=O)o1	?	?	7.31µM*	16.4µM*	3.66µM*	i
SMILES	KB-3-1 tox	SW480 rereplic	HT1080 IDH1KD tx	HT1080-NT tox	MCF10A rereplic	KB-V1 MDR tox
CCC(C(=O)NC1CCCC1)N(Cc1ccco1)C(=O)Cn1nnc(-c2ccc(C)cc2)n1 (stereo not given)	i	-1.7%	3.5%	-3.8%	2.4%	i
Cc1cccc2sc(N(CCN(C)C)C(=O)/C=C/c3cccs3)nc12	?	?	?	?	23.1µM*	18.4µM*
CC(C)OC(=O)C(C(=O)C(F)(F)F)c1cc(NS(=O)(=O)c2ccc3ccccc3c2)c2ccccc2c1O (stereo not given)	i	?	11.6µM*	8.2µM*	?	i
Cc1ccc(S(=O)(=O)N2CCN(C(=O)c3ccc(N4CCC(C)CC4)c([N+](=O)[O-])c3)CC2)cc1	i	-5.3%	-3.7%	1.8%	2.7%	18.4µM*
CCCCNc1c(-c2ccc(OC)c(SC3CCCCC3)c2)nc2cnccn12	i	?	?	?	16.4µM*	i
Cn1ncc2c(N3CCC(Cc4ccccc4)CC3)ncnc21	?	3.2%	?	-25.0%	-10.0%	4.61µM*
CS(=O)(=O)N(CC(=O)Nc1ccc(Br)cc1)C1CCCCC1	23.1µM*	19.8%	?	?	11.1%	?
Fc1ccccc1-c1nc(N2CCCCC2)c2ccccc2n1	?	1.0%	-1.5%	10.5%	14.5%	13µM*
CCOC(=O)c1c(NC(=O)c2c(-c3ccccc3)noc2C)sc(C)c1-c1ccccc1	2.06µM*	?	?	-29.1%	?	6.51µM*
COCCNC(=O)Nc1ccc2c(c1)N(C)C(=O)c1ccccc1S2	i	0.8%	0.3%	-4.7%	12.1%	i
Cc1ccc2nc(-c3ccc(NC(=O)CN4C(=O)c5ccccc5C4=O)cc3)sc2c1	i	20.6µM*	18.0%	1.8%	16.4µM*	?
CCOC(=O)c1cc2c(=O)[nH]ccc2nc1C	i	15.1%	-5.0%	3.9%	7.8%	i
CC(C)NC(=O)c1sc2nc3c(c(-c4cccs4)c2c1N)CN(C)CC3	i	-2.1%	3.2%	1.9%	2.9%	i
CC(=O)Oc1ccc(-c2ccc(C(=O)OCC(=O)c3c(N)n(C)c(=O)n(C)c3=O)cc2)cc1	i	-31.5%	?	-2.2%[9.24 µM]	13.1%	?
N#C/C(=C(/O)c1ccc(C(=O)c2ccccc2)cc1)c1nc2ccccc2[nH]1	i	23.1µM*	7.2%	16.7%	22.3%	i
CCOc1ccc(NC(=O)CN(C)C(=O)C2CCCC2)cc1OCC	i	-42.5%	3.8%	9.5%	0.651µM*	i
COc1ccc(NC(=O)COC(=O)c2c3c(nc4ccccc24)CCCC3)cc1Cl	i	-7.4%[9.22 µM]	?	?	?	16.4µM*
COC(=O)CNC(c1ccccc1)c1cc(Br)ccc1NC(=O)c1ccc(Cl)cc1 (stereo not given)	i	/	/	/	/	i
